{"source": "ChEMBL document CHEMBL1157539", "about": "“Thousands of chemical starting points for antimalarial lead identification” (Nature, 2010)", "note": "Where “and” joins values, the source holds several entries; their conditions need not be identical. Equal values may be shown once."}
{"test_system": "Plasmodium falciparum", "assay": "GSK_TCMDC: Inhibition of Plasmodium falciparum Dd2 in whole red blood cells, using parasite LDH activity as an index of growth. Test compounds present at 2uM", "assay_type": "functional"}
{"smiles": "NC(=O)c1ccc2[nH]cc(C3CCN(CC4CCC(NC(=O)/C=C/c5ccc(Cl)c(Cl)c5)CC4)CC3)c2c1", "note": "(configuration not stated)", "Inhibition": "26% and 32%"}
{"smiles": "CCC(C)CN1CCC(N(C)c2cc(NC(=O)c3cccc(C)c3)ccn2)CC1.O=C(O)C(F)(F)F", "note": "(configuration not stated)", "Inhibition": "14%"}
{"smiles": "Cc1[nH]c2ccc(O)cc2c1C1CCN(CC2CCC(NC(=O)/C=C/c3ccc(Cl)c(Cl)c3)CC2)CC1", "note": "(configuration not stated)", "Inhibition": "95%"}
{"smiles": "CC[C@H]1CN2CC[C@H]1C[C@H]2[C@H](O)c1cc(-c2ccc(C)cc2)nc2ccc(OC)cc12.Cl", "Inhibition": "99%"}
{"smiles": "CC(Cc1ccc(OCCCCOc2ccccc2)cc1)NCCc1ccccc1Cl", "note": "(configuration not stated)", "Inhibition": "58%"}
{"smiles": "CC(C)CNCc1ccc(-c2cccc(CN(C(=O)Nc3ccccc3)C3CCN(Cc4ccccc4)CC3)c2)cc1.O=C(O)C(F)(F)F", "Inhibition": "95%"}
{"smiles": "COc1ccc(CN2CCN(CCOC(c3ccccc3)c3ccccc3)CC2)c(O)c1", "Inhibition": "84%"}
{"smiles": "Cc1cc(-c2ncc[nH]2)ccc1-c1ccc(C(=O)N2CCc3cc4c(cc32)C2(CCN(C)CC2)CO4)cc1.Cl", "Inhibition": "98%"}
{"smiles": "O=C(/C=C/c1c(Cl)cccc1Cl)NC1CCC(CN2CCC(c3c[nH]c4ccccc34)CC2)CC1", "note": "(configuration not stated)", "Inhibition": "21% and 42%"}
{"smiles": "Cc1cc(N(C)C2CCN(C)CC2)nc(Nc2ccc(Cl)cc2)n1", "Inhibition": "90%"}
{"smiles": "O=C(/C=C/c1ccccc1Cl)NC1CCC(CN2CCC(c3c[nH]c4ccccc34)CC2)CC1", "note": "(configuration not stated)", "Inhibition": "51% and 35%"}
{"smiles": "C=C[C@H]1CN2CC[C@H]1C[C@H]2[C@H](O)c1cc(/C=C/c2ccc(F)cc2)nc2ccc(OC)cc12.Cl", "Inhibition": "99%"}
